# Measurements taken from PubChem BioAssay AID651871 (Sanford-Burnham Center for Chemical Genomics, 2012).
# “And” between values parts separate entries of the source, which are not always exact repeats. Identical values can stand only once.
# Tested on: H9c2
# Assay: protection of cardiomyocytes from stress damage, SAR follow-up, cell-based, panel, H9c2 and HL-1, ATP luminescence, set 2 (AID 651871);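 note: cells exposed to stressor for 2 h before ATP readout; reference of the scale not given here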
# Settings: H9c2/HL-1 cardiomyocytes, 2-deoxyglucose stress, with 2-deoxyglucose; run 5, at 79 µM (top of the series)
row,Structure (SMILES),activity (protection/inhibition)
1,COc1ccc2nc(-c3cc(OC)c(OC)c(OC)c3)cc(C(=O)NCC(=O)Nc3ccc(C(C)=O)cc3)c2c1,70.9%
2,COc1ccc2c(c1OC)C(=O)N1c3ccccc3C(=O)N(Cc3cccc(Cl)c3Cl)C21 (stereo not drawn),88% and 69.1% and -5.13%
3,CCOC(=O)c1cccc(NC(=O)CNC(=O)c2cc(-c3cc(OC)c(OC)c(OC)c3)nc3ccccc23)c1,97.3%
